# From PubChem BioAssay
# Where “and” joins values, the source holds several entries; their conditions need not be identical. Equal values may be shown once. Records with an inconclusive call do not appear. Calls of active or inactive are those of the source. Unless noted, the rule behind the calls is not given here.
# What was measured:
# [1] = tested on: Aerobactin synthetase IucA (Klebsiella pneumoniae, hypervirulent); assay: biochemical IucA inhibition screen of LOPAC library by absorbance (AID 1346212); conditions: IucA enzyme assay, absorbance (OD) readout; stronger effect = lower value;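 tested at 8 µM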;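 note: 100% = no compound wells and 0% = no enzyme wells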
# [2] = compounds altering circadian rhythm period length – cell-based, LOPAC library, luminescence reporter (AID 2774); conditions: circadian reporter cells, at 7 µM, actives lie on both sides;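 note: values are relative to mean of DMSO wells on each plate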
# [3] = tested on: Hepatitis C virus NS3 helicase; assay: blockers of NS3h binding to ssDNA – biochemical, fluorescence polarization, LOPAC1280 library, primary screen (AID 687035; in the data active = inhibition above about 37%); conditions: Purified HCV NS3 helicase, Cy5-dT15 ssDNA binding fluorescence polarization; stronger effect = higher value; concentration not given here
# [4] = compounds altering Cy5-DNA-NS3h complex signal – biochemical, LOPAC1280, artefact control for HCV NS3 helicase inhibitor project (AID 687037); conditions: Cy5-DNA-NS3h complex fluorescence interference counterscreen
# [5] = viability loss with induced miR-34 in A549 – imaging, A549 dox-inducible miR-34, nuclei and caspase counts, primary screen (AID 1347080;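 active = compounds whose cell count with miR-34 switched on is under 0.7 times the count with it off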); conditions: A549 miR-34 inducible, Hoechst nuclei count, 48 h
# [6] = blockers of cellular phospholipid synthesis – cell-based, LOPAC library, screen 4, primary screen (AID 1347384); conditions: animal cells, phospholipid biosynthesis inhibition screen; at 10 µM
# [7] = galactose survival enhancers in mitochondrial complex I cybrids – cell-based, galactose medium, ATP luminescence, primary screen (AID 1645843;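 active = z-score of at least 1.8 in each of two replicates, scored against plate mean and spread of sample wells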;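 note: positive z means more ATP and so rescue of galactose-driven cybrid death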); conditions: complex I mutant cybrid cells, 72 h, stronger effect = higher value
# [8] = compounds altering viability of human ES cells (AID 493140); conditions: human embryonic stem cell survival screen; stronger effect = higher value;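 note: cells exposed to compounds for four days before counting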
# [9] = chitosan synthesis blockers in C. neoformans – flow cytometry, Cibacron Brilliant Red staining (AID 1347148); conditions: Cryptococcus neoformans chitosan, stronger effect = lower value; at 10 µM unless noted;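 note: compound exposure lasted three days at 37 degrees C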
# [10] = viability loss in pontine glioma line – cell-based, SU-DIPG-XXV, MIPE5.0, CellTiter-Glo, qHTS, dose response (AID 1347065; cut-off not given, nearly all actives have AC50 up to about 26 µM;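 note: cells exposed to compound for 48 hours before ATP readout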); conditions: CellTiter-Glo ATP luminescence
# [11] = JHH-DIPG-1 glioma cell viability, MIPE5.0 library, CellTiter-Glo luminescence, qHTS (AID 1347067; cut-off not given, nearly all actives have AC50 up to about 26 µM;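 note: cells exposed to compound for 48 hours before readout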); conditions: JHH-DIPG-1 glioma viability, CellTiter-Glo ATP luminescence
# [12] = growth inhibition of DIPG cells – cell-based, MIPE5.0 library, qHTS (AID 1347068; cut-off not given, nearly all actives have IC50 up to about 30 µM); conditions: SU-DIPG-XXV viability
# [13] = measured here: relative caspase fold change +Dox/-Dox
# [14] = measured here: total cells with miR-34 induction, stronger effect = lower value
# [15] = measured here: total cells without miR-34 induction
compound,measurement,setting,value
O=C(O)[C@@H]1C[C@@H](C(=O)O)N1,remaining activity,[1],115% (inactive)
Clc1nccc2c1ccc1ccccc12,remaining activity,[1],109% (inactive)
NCCNS(=O)(=O)c1cccc2c(Cl)cccc12,remaining activity,[1],96.1% (inactive)
CN1CCc2cc(O)cc3c2[C@H]1Cc1ccc(O)c(O)c1-3,period change,[2],0.03 h (inactive)
same,inhibition,[3],-2% (inactive)
same,fluorescence ratio (interference),[4],1 (inactive)
same,remaining activity,[1],101% (inactive)
same,fold change,[5]; stronger effect = lower value,1.01 (inactive)
same,fold change,[5]; [13],1.15
same,cell count,[5]; [14],9530
same,cell count,[5]; [15],9390
same,outcome,[6],inactive
same,z-score,[7],-1.03 (inactive)
CN(N=O)c1ccc(O)c(O)c1,period change,[2],-0.025 h (inactive)
same,inhibition,[3],27% (inactive)
same,fluorescence ratio (interference),[4],0.9 (inactive)
same,remaining activity,[1],85.2% (inactive)
same,fold change,[5]; stronger effect = lower value,1.13 (inactive)
same,fold change,[5]; [13],0.905
same,cell count,[5]; [14],9750
same,cell count,[5]; [15],8640
same,outcome,[6],inactive
same,z-score,[7],0.2 (inactive)
N#CC(C#N)=Cc1ccc([N+](=O)[O-])c(O)c1,period change,[2],-0.02 h (inactive)
same,survival,[8],124 (inactive)
same,remaining activity,[1],80.4% (inactive)
same,fold change,[5]; stronger effect = lower value,0.901 (inactive) and 1.08 (inactive)
same,fold change,[5]; [13],1.46 and 1.27
same,cell count,[5]; [14],4360 and 6240
same,cell count,[5]; [15],4840 and 5770
same,fold fluorescence,[9],5.5 [at 232.4 µM] (inactive)
NCC(O)c1cc(O)c(O)cc1F (configuration not stated),period change,[2],-0.105 h (inactive)
same,inhibition,[3],1% (inactive)
same,fluorescence ratio (interference),[4],0.9 (inactive)
same,remaining activity,[1],110% (inactive)
same,fold change,[5]; stronger effect = lower value,1.02 (inactive)
same,fold change,[5]; [13],1.46
same,cell count,[5]; [14],10300
same,cell count,[5]; [15],10200
same,outcome,[6],inactive
same,z-score,[7],-1.47 (inactive)
O=C(O)[C@@H]1CCN1,period change,[2],0.09 h (inactive)
same,inhibition,[3],-5% (inactive)
same,fluorescence ratio (interference),[4],0.9 (inactive)
same,remaining activity,[1],122% (inactive)
same,fold change,[5]; stronger effect = lower value,1.03 (inactive)
same,fold change,[5]; [13],1.27
same,cell count,[5]; [14],10700
same,cell count,[5]; [15],10400
same,outcome,[6],inactive
same,z-score,[7],0.2 (inactive)
CCCN1CCC[C@H](c2cccc(O)c2)C1,period change,[2],-0.035 h (inactive)
same,inhibition,[3],-3% (inactive)
same,fluorescence ratio (interference),[4],1 (inactive)
same,remaining activity,[1],98.7% (inactive)
same,fold change,[5]; stronger effect = lower value,1 (inactive)
same,fold change,[5]; [13],1.94
same,cell count,[5]; [14],9710
same,cell count,[5]; [15],9700
same,outcome,[6],inactive
same,z-score,[7],0.32 (inactive)
CC(=O)N[C@@H](Cc1c[nH]c2ccccc12)C(=O)OCc1cc(C(F)(F)F)cc(C(F)(F)F)c1,remaining activity,[1],117% (inactive)
CCS(=O)(=O)Nc1cccc(C(=C2CCCCC2)c2cnc[nH]2)c1,period change,[2],0.07 h (inactive)
same,inhibition,[3],0% (inactive)
same,fluorescence ratio (interference),[4],1 (inactive)
same,remaining activity,[1],108% (inactive)
same,fold change,[5]; stronger effect = lower value,1.11 (inactive)
same,fold change,[5]; [13],1.94
same,cell count,[5]; [14],8610
same,cell count,[5]; [15],7740
same,outcome,[6],inactive
same,z-score,[7],-0.125 (inactive)
CC(=O)c1c(O)c(C)c(O)c(Cc2c(O)c3c(c(C(=O)/C=C/c4ccccc4)c2O)OC(C)(C)C=C3)c1O,period change,[2],0.065 h (inactive)
same,survival,[8],142 (inactive)
same,inhibition,[3],-3% (inactive)
same,fluorescence ratio (interference),[4],0.9 (inactive)
same,remaining activity,[1],100% (inactive)
same,AC50,[10],20.9 µM (active)
same,AC50,[11],23.5 µM (active)
same,outcome,[12],inactive
same,fold change,[5]; stronger effect = lower value,0.991 (inactive) and 1.02 (inactive)
same,fold change,[5]; [13],1.01 and 0.826
same,cell count,[5]; [14],1480 and 1570
same,cell count,[5]; [15],1490 and 1540
same,fold fluorescence,[9],4.65 [at 96.8 µM] (inactive)
same,outcome,[6],active
same,z-score,[7],-1.27 (inactive)
